Results as given in the supplement of paper PMC12350171.
Structures can show the parent of a compound that is named as a salt. Unmarked numbers belong to inactive results.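 How the source made its calls: active = AUC significantly below DMSO controls by Student t-fit with adjusted P under 0.01; inactive = not significantly reduced.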

System: Haemophilus parainfluenzae
Assay: growth AUC normalised to DMSO control (fraction of control); higher = less growth inhibition, active = hit call of the paper
Conditions: 20 µM
Method in brief: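 Pathogens passaged twice anaerobically were inoculated at a starting OD578 of 0.01 into pre-reduced mGAM plates with drug at 20 μM and 1% DMSO, sealed with breathable membranes. Haemophilus parainfluenzae medium was supplemented with hemin and NAD. OD578 was read hourly for 24 h, with three biological replicates. Growth-curve AUC was computed by the trapezoidal rule up to the exponential-to-stationary transition and normalised to DMSO controls on the same plate.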

| SMILES | growth AUC normalised to DMSO control |
| --- | --- |
| CN(C)CCOC(C)(c1ccccc1)c1ccccn1 (configuration not stated) [Doxylamine succinate] | 0.989 |
| CC(=O)CC(c1ccccc1)c1c(O)c2ccccc2oc1=O (configuration not stated) [Warfarin] | 1.02 |
| CCN(CC)CCNC(=O)c1cc(Cl)c(N)cc1OC [Metoclopramide monohydrochloride] | 0.991 |
| O=C1Nc2ccc(Cl)cc2[C@@](C#CC2CC2)(C(F)(F)F)O1 [Efavirenz] | 0.991 |
| CC(=O)N(CC(O)CN(C(C)=O)c1c(I)c(C(=O)NCC(O)CO)c(I)c(C(=O)NCC(O)CO)c1I)c1c(I)c(C(=O)NCC(O)CO)c(I)c(C(=O)NCC(O)CO)c1I (configuration not stated) [Iodixanol] | 0.976 |
| Clc1ccc(CSC(Cn2ccnc2)c2ccc(Cl)cc2Cl)cc1 (configuration not stated) [Sulconazole nitrate] | 1.08 |
| COc1cc(C(=O)OCCCN2CCCN(CCCOC(=O)c3cc(OC)c(OC)c(OC)c3)CC2)cc(OC)c1OC [Dilazep dihydrochloride] | 0.97 |
| C#C[C@]1(O)CC[C@H]2[C@@H]3CCC4=CCCC[C@@H]4[C@H]3CC[C@@]21C [Lynestrenol] | 0.931 |
| CN1CCN(C(c2ccccc2)c2ccc(Cl)cc2)CC1 (configuration not stated) [Chlorcyclizine hydrochloride] | 0.982 |
| CC[C@]12CCCN3CCc4c(n(c5ccccc45)[C@@](O)(C(=O)OC)C1)[C@@H]32 [Vincamine] | 0.98 |
| CCN(CC)CCOC(=O)C(c1ccccc1)C1CCCCC1 (configuration not stated) [Drofenine hydrochloride] | 0.992 |
| CN1Cc2c(N)cccc2C(c2ccccc2)C1 (configuration not stated) [Nomifensine maleate] | 0.915 |
| CCCCC(CC)CN1CN(CC(CC)CCCC)CC(C)(N)C1 (configuration not stated) [Hexetidine] | 1.08 |
| O=c1[nH]c(=O)n([C@H]2C[C@H](O)[C@@H](CO)O2)cc1C(F)(F)F [Trifluridine] | 1.08 |
| CC(=O)OCC(=O)[C@@]12N=C(C)O[C@@H]1C[C@H]1[C@@H]3CCC4=CC(=O)C=C[C@]4(C)[C@H]3[C@@H](O)C[C@@]12C [Deflazacort] | 1.02 |
| O=C1CN(/N=C/c2ccc([N+](=O)[O-])o2)C(=O)N1 [Nitrofurantoin] | 0.369 (active) |

| SMILES | growth AUC normalised to DMSO control |
| --- | --- |
| C[C@]12CC[C@@H]3c4ccc(O)cc4CC[C@H]3[C@@H]1C[C@@H](O)[C@@H]2O [Estriol] | 1.02 |
| CNCCCC12CCC(c3ccccc31)c1ccccc12 [Maprotiline hydrochloride] | 0.979 |
| CS(=O)(=O)OCCCCOS(C)(=O)=O [Busulfan] | 1 |
| c1ccc(CNc2ncnc3nc[nH]c23)cc1 [Aminopurine, 6-benzyl] | 1 |
| CC(CNC1CCCCC1)OC(=O)c1ccccc1 (configuration not stated) [Hexylcaine hydrochloride] | 0.995 |
| COc1cc2ncnc(Nc3ccc(F)c(Cl)c3)c2cc1OCCCN1CCOCC1 [Gefitinib] | 0.971 |
| N=C(N)NC(=N)NCCc1ccccc1 [Phenformin hydrochloride] | 1.04 |
| CC(C)NCC(O)c1ccc(O)c(O)c1 (single isomer, unassigned; (+)) [(+) Isoproterenol-(+)-bitartrate salt] | 1.02 |
| O=C(COc1ccc(Cl)cc1)N1CCN(Cc2ccc3c(c2)OCO3)CC1 [Fipexide hydrochloride] | 0.836 |
| CCn1cc(C(=O)O)c(=O)c2cc(F)c(N3CCNCC3)cc21 [Norfloxacin] | 0.0519 (active) |
| CCN(CC)CCOc1ccc(C(=C(Cl)c2ccccc2)c2ccccc2)cc1 [(Z,E) Clomiphene citrate] | 1.02 |
| Cn1c(=O)c2[nH]cnc2n(C)c1=O [Aminophylline] | 1.04 |
| NC[C@H]1CC[C@H](C(=O)O)CC1 [Tranexamic acid] | 1.04 |
| CCCCCCCCCCCCCCCC[N+](C)(C)CCN(Cc1ccc(OC)cc1)c1ncccn1 [Thonzonium bromide] | 0.978 |
| Nc1ccc(S(=O)(=O)Nc2ncccn2)cc1 [Sulfadiazine] | 1.01 |
| C[C@]12CCC(=O)C=C1C=C[C@@H]1[C@@H]2CC[C@@]2(C)[C@H]1CC[C@@]21CCC(=O)O1 [Canrenone] | 1 |
